Screening results deposited in PubChem by several laboratories.
CHT inh – inhibitors of human choline transporter CHT; B-score at 10 µM; CHT-expressing cells, membrane potential dye, choline response; active compounds read low; Q9GZV3; 310,000 compounds, 0.86% hits;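 active means B-score over 3 SD under the library average, and starting fluorescence ratio not unusually high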;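 further: choline stimulus applied at its EC90 after an EC20 pre-addition; B-score computed on integrated fluorescence ratio after choline addition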
ANO1 activ – activates or potentiates the mouse TMEM16A chloride channel. Q8BHY3. HEK293 TMEM16A/YFP-H148Q/I152L, iodide quench fluorescence; active compounds read low. B-score at 10 µM. 340,000 compounds, 0.3% hits. AID 623877;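 active means fluorescence-ratio B-score plate-corrected deviation score at least 3 library SD below zero, with starting fluorescence score within 5 deviations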;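 further: channel opened by trigger with iodide after compound preincubation; score built on the fluorescence ratio of max minus min over baseline; more negative score means more quench and so TMEM16A activation or potentiation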
Target sequence (Q8BHY3 whole entry, looked up): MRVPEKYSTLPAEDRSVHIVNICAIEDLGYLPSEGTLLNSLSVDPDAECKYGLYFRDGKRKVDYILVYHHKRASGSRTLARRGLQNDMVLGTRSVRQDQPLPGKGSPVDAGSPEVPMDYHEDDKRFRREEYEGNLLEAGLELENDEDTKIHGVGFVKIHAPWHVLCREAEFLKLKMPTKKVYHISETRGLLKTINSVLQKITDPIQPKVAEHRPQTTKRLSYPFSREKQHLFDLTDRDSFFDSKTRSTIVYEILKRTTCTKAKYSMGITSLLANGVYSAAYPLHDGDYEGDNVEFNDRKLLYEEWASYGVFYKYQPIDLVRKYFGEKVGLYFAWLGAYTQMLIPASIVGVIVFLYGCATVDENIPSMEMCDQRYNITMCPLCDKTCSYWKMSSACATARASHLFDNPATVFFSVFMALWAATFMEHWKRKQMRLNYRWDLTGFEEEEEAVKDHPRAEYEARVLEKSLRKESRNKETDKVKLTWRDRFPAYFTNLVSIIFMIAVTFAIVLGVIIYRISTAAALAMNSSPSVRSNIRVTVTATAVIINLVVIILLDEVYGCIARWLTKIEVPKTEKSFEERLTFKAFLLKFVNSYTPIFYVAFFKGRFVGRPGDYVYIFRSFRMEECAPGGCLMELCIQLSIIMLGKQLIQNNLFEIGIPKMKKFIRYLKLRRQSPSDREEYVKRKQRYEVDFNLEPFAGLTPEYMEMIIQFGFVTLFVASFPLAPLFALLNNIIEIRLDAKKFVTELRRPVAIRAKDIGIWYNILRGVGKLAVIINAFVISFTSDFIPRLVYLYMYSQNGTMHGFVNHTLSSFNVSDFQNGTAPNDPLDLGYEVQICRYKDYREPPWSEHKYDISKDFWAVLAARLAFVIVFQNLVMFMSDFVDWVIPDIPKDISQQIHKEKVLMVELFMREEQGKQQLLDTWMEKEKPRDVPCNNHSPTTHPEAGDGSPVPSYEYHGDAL
Kir21 inh – blocks the mouse Kir2.1 inward-rectifier potassium channel. P35561. HEK293-Kir2.1, FluxOR thallium flux fluorescence; active compounds read low. B-score at 10 µM. 310,000 compounds, 0.85% hits. AID 1672;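 active means fluorescence ratio B-score at or below minus 3 SD of library scores, with starting-brightness B-score within 2 SD, cut at about -4.2 in these data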;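 further: channel flux triggered by added potassium and thallium sulfate stimulus; B-score of peak minus minimum fluorescence over baseline after thallium stimulus; more negative B-score means stronger Kir2.1 block with less thallium influx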
TMEM16A inh – blocks the mouse calcium-activated chloride channel TMEM16A. HEK293 TMEM16A/YFP iodide influx fluorescence, ionomycin. normalized B-score (activity score, 25-100; higher = stronger inhibition) at 10 µM. 310,000 compounds, 1.2% hits. AID 588511;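 active means ratio plate-corrected score three or more library SD toward inhibition, starting fluorescence score within five deviations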;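 further: score derived from kinetic fluorescence span divided by baseline fluorescence per well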
GPR7 antagonist – human neuropeptides B/W receptor 1 antagonism; AID 1861; 290,000 compounds, 1.1% hits; GPR7-expressing cells, fluorescence antagonist assay; inhibition, % at 4.4 µM; in the data active means inhibition above about 16%, passing the limit was not always enough;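 further: cells stimulated with the agonist NPW; 0% = agonist with vehicle and 100% = vehicle without agonist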
CHT allo act – human CHT allosteric activation | Q9GZV3 | CHT-expressing cells, membrane potential dye, choline EC20; active compounds read high; LV-AA mutant CHT in HEK293 cells | B-score at 10 µM | 310,000 compounds, 0.49% hits;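 active means initial fluorescence not abnormally high and integrated response B-score, plate-corrected, over 3 SD above library mean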
CHT activ conf – confirmation of human choline transporter (CHT) activators. CHT-expressing cells, membrane potential dye fluorescence (FDSS); % of choline EC20–EC90 response window; HEK293 expressing CHT LV-AA mutant; choline added at its EC20. activation, % at 10 µM. 2,500 compounds, 91% hits. shares compounds with CHT allo act. AID 504833;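 active means primary screen active, with duplicate mean activation above negative control mean plus 3 SD, cut at about 11% in these data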
HEK293 MP dye – activity in parental HEK293 cells lacking CHT; shares compounds with CHT allo act; membrane potential dye fluorescence (FDSS); measured after EC20 choline addition; ratio readout change at 10 µM, hits read low; 2,500 compounds, 62% hits; AID 623908;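 active means duplicate-averaged ratio beyond 3 SD from buffer wells, up or down, though filed actives are nearly all decreases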
* = called active by the depositor; i = inactive; . = no result given. In the library only some 3.7% were active in any assay of this set; here they are far more common.

SMILES | CHT inh | ANO1 activ | Kir21 inh | TMEM16A inh | GPR7 antagonist | CHT allo act | CHT activ conf | HEK293 MP dye
CC1(C)Cc2c(cnn2-c2cccc(F)c2)C(NC(=O)CSc2ccncc2)C1 (stereo unspecified) | i | i | -1.4 | i | 9 | i | . | .
CC(=O)c1ccc2c(c1)N(CCCN1CCC(CCO)CC1)c1ccccc1S2 | i | i | . | i | . | 9.1* | 46* | -49*
O=C(NCC(c1ccco1)N1CCc2ccccc21)c1ccccc1Cl (stereo unspecified) | i | i | 0.51 | i | . | 9.4* | 29* | i
CCN(CC)c1cc(C)c2cc(NC(=O)CNC(C)=O)ccc2n1 | i | i | 0.52 | i | -2 | 6.5* | 56* | -31*
Cn1c(SCC(=O)Nc2cccc(S(=O)(=O)NC3=NCCCCC3)c2)nnc1-c1ccncc1 | i | i | -0.81 | i | -10 | i | . | .
O=C(CC12CC3CC(CC(C3)C1)C2)NCc1ccccc1 | i | i | -1.4 | i | 9 | i | . | .
COc1ccc2c(c1)c1ncn(CCN3CCCC3)c(=O)c1n2C | i | i | -0.56 | i | -6 | 6.5* | 45* | -24*
O=C(NC1CCN(C(=O)Nc2ccccc2Cl)CC1)c1cccc(F)c1 | i | i | 1 | i | -1 | i | . | .
COc1ccc(CCNC(=O)CCN2C(=O)COc3ccc(C)cc32)cc1OC | i | i | -0.02 | i | -4 | i | . | .
CCCCCNc1nc(N2CCCC2)c2c(c1C#N)CCN(C)C2 | i | i | -3.5 | i | 3 | i | . | .
CCOC(=O)c1cnc2ccc(Cl)cc2c1NCCN(C)C | i | i | -0.02 | i | -12 | i | 27* | -39*
CN(c1ccc(OCC(=O)NCCc2ccccc2)cc1)S(=O)(=O)c1ccc(Cl)cc1 | i | i | -1.1 | i | . | i | . | .
Cc1ccc(-c2csc(NC(=O)CSc3nc(C)cc(=O)[nH]3)n2)cc1 | i | . | -0.8 | i | 3 | i | . | .
Nc1nc(N2CCN(c3ccccn3)CC2)nc2ccccc12 | i | i | -0.21 | i | -4 | i | 26* | -42*
COc1ccc(C(=O)NNC(=O)c2ccc(C(C)(C)C)cc2)cc1 | i | i | 0.51 | i | -3 | i | . | .
O=C(CNc1cccc(S(=O)(=O)N2CCOCC2)c1)N1CCc2ccccc21 | i | i | -0.74 | i | -9 | i | . | .
O=C(NC1CCCc2c1cnn2-c1ccccc1F)c1ccccn1 (stereo unspecified) | i | i | 1.4 | i | -9 | i | . | .
COc1ccccc1C(CNc1ncnc2sc(C)c(C)c12)N(C)C (stereo unspecified) | i | i | 0 | i | -11 | i | 54* | -52*
COC(=O)c1cc(C(=O)N2CCN(c3cccc(Cl)c3)CC2)cc([N+](=O)[O-])c1 | i | i | 1.8 | i | 19 | 7.6* | 33* | i
Cc1cc(OCC(=O)NC2CC(C)(C)NC(C)(C)C2)c2c(C)cc(=O)oc2c1 | i | i | 1.2 | i | -2 | i | 66* | -45*
N#Cc1ccsc1NC(=O)c1cnccn1 | i | i | -1.3 | i | -1 | i | . | .
CN(C)c1ccnc2sc3c(NCC(O)CO)ncnc3c12 (stereo unspecified) | i | i | 0.02 | i | 11 | 6.7* | 50* | -44*
COc1ccc(C(=O)Nc2ccc(Cl)c(Cl)c2)c(OC)n1 | i | i | 3 | i | -7 | i | . | .
CCn1c(/C=C/Nc2ccccc2)[n+](CC)c2cc(Cl)c(Cl)cc21 | i | i | -7* | i | -7 | 7* | 33* | -37*
O=C(COC(=O)c1ccc(Br)o1)Nc1ccc(N2CCOCC2)cc1 | . | i | . | . | . | . | . | .
SMILES | CHT inh | ANO1 activ | Kir21 inh | TMEM16A inh | GPR7 antagonist | CHT allo act | CHT activ conf | HEK293 MP dye
Cc1ccccc1C1c2[nH]c3ccccc3c2CCN1Cc1cccn1-c1ncccn1 (stereo unspecified) | i | i | -0.64 | i | -8 | 6.3* | 27* | i
O=C(N/N=C1/CCSC1)c1cc(Br)ccc1O | i | i | 0.41 | i | -1 | i | . | .
Cc1cc(C)n2[nH]c(=O)c(N=Nc3ccc(S(N)(=O)=O)cc3)c2n1 | i | i | -0.56 | i | 3 | 9.2* | 70* | -81*
CCN(CC)S(=O)(=O)c1cc(NC(=O)Cc2ccc(S(=O)(=O)N3CCOCC3)s2)ccc1Cl | . | i | . | . | . | . | . | .
CC(C)(C)C(=O)N1CCN(C(=O)c2ccco2)CC1 | i | i | 1.5 | i | -11 | i | . | .
COCCNc1c2c(nc3ccccc13)CCC2 | i | i | 1.6 | i | 2 | i | 44* | -40*
CN(C)CCCNc1c2c(nc3ccccc13)CCC2 | i | i | -0.18 | i | -6 | i | 62* | -66*
O=C1C[C@@H]2c3c(cccc3CN1Cc1ccc(Br)cc1)C[C@@H](O)[C@H]2O | . | i | . | . | . | . | . | .
CCOc1ccc(N2C(=O)CN(O)C=C3N=c4ccccc4=C32)cc1 | i | . | -0.89 | i | 14 | i | . | .
Cc1nn2c3ccccc3n(CCN3CCCCC3)c2nc1=O | i | i | -0.07 | i | -13 | 7.1* | 39* | -42*
COc1ccc(CCNC(=O)C2CCN(Cc3nc(-c4cccc(Cl)c4)oc3C)CC2)cc1OC | i | i | -0.78 | i | 9 | i | 30* | -36*
CCOC(=O)N/N=C/c1cn(CCCOc2ccc(C)cc2)c2ccccc12 | i | i | 0.01 | i | 11 | i | . | .
COc1ccc(-c2nc3n(c2C)CCC3)cc1 | i | i | -0.09 | i | -3 | 6.4* | 57* | -63*
COc1cc(OC)c([N+](=O)[O-])cc1/C=N/NC(=O)c1ccncc1 | i | i | -0.04 | i | -25 | i | 37* | -38*
Cc1cc2ccccc2n1CCNC(=O)C1CCCC1 | i | i | -2.4 | i | -9 | i | 2 | i
CCCCNc1c(-c2ccc(SC3CCCCC3)cc2)nc2ccccn12 | i | i | 0.12 | i | . | i | . | .
O=C(O)/C=C/C(=O)Nc1ccc(OC(F)(F)F)cc1Br | i | i | 1.1 | i | 3 | i | . | .
COc1ccc2[nH]c3c(N4CC(C)OC(C)C4)ncnc3c2c1 (stereo unspecified) | i | . | 2.5 | i | -14 | i | . | .
